Data from PubChem BioAssay.
The source made the active and inactive calls.

Assays:
[1] = test system: Plasmodium falciparum Sir2 (PF13_0152, Sir2A); experiment: pfSir2 binders on small-molecule microarrays, primary screen, biochemical, small-molecule microarray, 635 nm fluorescence (AID 1098); details: small-molecule microarray binding, fluorescence 635 nm; higher = more signal;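 further: score merges spot fluorescence intensity with its signal-to-noise ratio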
[2] = small-molecule microarray binders of probe aDKK1, primary screen, biochemical, biotinylated probe, 635/667 nm fluorescence (AID 1099); details: higher = more signal;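 further: score merges 667nm spot fluorescence with signal to noise across triplicate slides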
[3] = small-molecule microarray binders of probe aCHRDL2, primary screen, biochemical, biotinylated probe, 635/667 nm fluorescence (AID 1100); details: higher = more signal
[4] = splicing luciferase reporter signal modulators, primary screen, spliceosome inhibition project, cell-based, HEK293, splice +/- reporter (AID 1101); details: luminescence, 24 h, higher = more signal, called active from +8 up or from −8 down;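 further: HEK293 cells carrying a splicing-competent luciferase reporter gene; test concentration not given here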
[5] = target: Fibroblast growth factor 10 (Homo sapiens) (UniProt O15520); experiment: FGF10 binders on small-molecule microarrays, primary screen, biochemical, small-molecule microarray, 635 nm fluorescence (AID 1102); details: FGF10 binding, fluorescence 635 nm, higher = more signal
Fibroblast growth factor 10 (Homo sapiens), sequence (O15520 whole entry, looked up): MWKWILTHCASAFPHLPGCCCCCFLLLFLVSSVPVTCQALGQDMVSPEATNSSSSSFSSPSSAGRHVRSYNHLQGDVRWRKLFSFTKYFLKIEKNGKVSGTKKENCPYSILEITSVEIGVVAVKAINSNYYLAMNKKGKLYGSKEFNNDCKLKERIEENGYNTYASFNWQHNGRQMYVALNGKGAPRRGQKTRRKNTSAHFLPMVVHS

[6] = test system: glycogen synthase kinase-3 (GSK3A per assay name; protocol says GSK3B); experiment: GSK3 binders on small-molecule microarrays, primary screen, biochemical, small-molecule microarray, 635 nm fluorescence, GSK3A (AID 1103); details: small-molecule microarray binding, fluorescence 635 nm; higher = more signal; further: the record names both GSK3A and GSK3B
[7] = target: Epidermal growth factor receptor (Homo sapiens) (UniProt P00533); experiment: EGFR binders on small-molecule microarrays, primary screen, biochemical, small-molecule microarray, 635 nm fluorescence (AID 1104); details: EGFR binding, higher = more signal;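 further: score merges 667 nm emission intensity with spot signal to noise over triplicate slides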
Epidermal growth factor receptor (Homo sapiens), sequence (P00533 whole entry, looked up): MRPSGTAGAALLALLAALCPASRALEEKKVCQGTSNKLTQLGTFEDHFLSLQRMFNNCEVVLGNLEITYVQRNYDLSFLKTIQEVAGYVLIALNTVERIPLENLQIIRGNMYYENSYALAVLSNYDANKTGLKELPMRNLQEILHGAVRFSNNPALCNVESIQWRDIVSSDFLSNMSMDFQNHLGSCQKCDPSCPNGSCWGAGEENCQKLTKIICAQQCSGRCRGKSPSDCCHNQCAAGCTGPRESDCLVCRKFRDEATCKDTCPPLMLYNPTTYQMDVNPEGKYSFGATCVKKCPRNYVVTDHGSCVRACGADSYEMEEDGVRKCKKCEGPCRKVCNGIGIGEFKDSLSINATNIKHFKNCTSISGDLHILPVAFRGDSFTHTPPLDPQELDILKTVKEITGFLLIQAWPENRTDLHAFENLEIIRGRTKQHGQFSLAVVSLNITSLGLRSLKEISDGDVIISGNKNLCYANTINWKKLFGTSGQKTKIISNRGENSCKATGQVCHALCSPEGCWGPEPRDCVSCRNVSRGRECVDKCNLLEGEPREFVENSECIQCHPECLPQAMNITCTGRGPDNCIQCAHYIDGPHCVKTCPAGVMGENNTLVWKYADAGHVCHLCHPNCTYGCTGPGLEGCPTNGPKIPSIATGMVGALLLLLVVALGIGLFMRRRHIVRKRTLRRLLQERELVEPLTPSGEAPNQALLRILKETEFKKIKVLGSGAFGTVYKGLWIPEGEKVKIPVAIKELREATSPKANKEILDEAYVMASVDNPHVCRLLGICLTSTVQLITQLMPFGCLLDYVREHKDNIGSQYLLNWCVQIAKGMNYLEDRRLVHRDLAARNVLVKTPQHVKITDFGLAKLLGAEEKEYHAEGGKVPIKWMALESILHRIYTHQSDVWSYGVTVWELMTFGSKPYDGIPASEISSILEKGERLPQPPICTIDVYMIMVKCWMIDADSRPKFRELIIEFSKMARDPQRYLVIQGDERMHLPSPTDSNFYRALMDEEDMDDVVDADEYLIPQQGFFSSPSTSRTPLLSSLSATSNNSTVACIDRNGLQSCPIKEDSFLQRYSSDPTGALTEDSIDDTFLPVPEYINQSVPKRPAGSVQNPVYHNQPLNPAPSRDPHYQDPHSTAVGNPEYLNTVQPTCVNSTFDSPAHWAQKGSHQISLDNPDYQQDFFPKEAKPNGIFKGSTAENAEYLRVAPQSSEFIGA

[8] = target: Follistatin-related protein 3 (Homo sapiens) (UniProt O95633); experiment: FSTL3 binders on small-molecule microarrays, primary screen, biochemical, small-molecule microarray, 635 nm fluorescence (AID 1105); details: FSTL3 binding, higher = more signal;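 further: score merges emission near 667 nm and signal to noise per printed spot across three slides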
Follistatin-related protein 3 (Homo sapiens), sequence (O95633 whole entry, looked up): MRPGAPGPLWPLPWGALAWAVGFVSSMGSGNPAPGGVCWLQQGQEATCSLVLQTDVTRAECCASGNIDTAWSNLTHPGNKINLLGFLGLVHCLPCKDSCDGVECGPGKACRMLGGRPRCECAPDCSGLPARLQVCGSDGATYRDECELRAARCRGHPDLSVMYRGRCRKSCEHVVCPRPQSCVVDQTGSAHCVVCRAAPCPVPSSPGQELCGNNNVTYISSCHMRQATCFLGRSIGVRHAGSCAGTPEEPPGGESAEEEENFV

[9] = target: Dickkopf-related protein 1 (Homo sapiens) (UniProt O94907); experiment: DKK1 binders on small-molecule microarrays, primary screen, biochemical, small-molecule microarray, 635 nm fluorescence scan (AID 1106); details: DKK1 binding, higher = more signal;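 further: score merges emission near 667 nm with signal to noise over three replicate slides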
Dickkopf-related protein 1 (Homo sapiens), sequence (O94907 whole entry, looked up): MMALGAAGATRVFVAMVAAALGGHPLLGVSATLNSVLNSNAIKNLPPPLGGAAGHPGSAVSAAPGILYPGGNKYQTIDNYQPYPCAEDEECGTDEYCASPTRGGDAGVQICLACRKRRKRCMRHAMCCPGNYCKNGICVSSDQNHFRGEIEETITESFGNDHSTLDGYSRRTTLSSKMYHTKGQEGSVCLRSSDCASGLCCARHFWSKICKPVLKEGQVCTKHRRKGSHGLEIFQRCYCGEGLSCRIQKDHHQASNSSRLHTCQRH

[10] = test system: Inhibin beta A chain (activin A); experiment: INHBA (activin A) binders on microarrays, primary screen, biochemical, small-molecule microarray, 635 nm fluorescence scan (AID 1107); details: small-molecule microarray binding, higher = more signal;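 further: mouse activin A protein probed at 4.33 µg/mL on printed slides; score merges bound-protein fluorescence near 667 nm with spot signal-to-noise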
[11] = test system: Human papillomavirus type 1a protein E7 (residues 44-93); experiment: HPV1a E7 fragment binders on microarrays, primary screen, biochemical, small-molecule microarray, residues 44-93, 635 nm fluorescence (AID 1108); details: small-molecule microarray binding, fluorescence 635 nm; higher = more signal;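 further: E7 fragment applied at 1 µg/mL in TBST for 1 h at 4 C; score combines spot fluorescence with its signal to noise ratio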
[12] = modulators of HCV replicon luciferase signal, primary screen, HCV replication inhibitor project, Huh7 cells, luciferase reporter (AID 1109); details: 48 h, higher = more signal;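 further: huh7 hepatoma cells harbouring a luciferase neomycin HCV replicon reporter; luciferase luminescence as measure of HCV replicon replication; test concentration not given here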
[13] = target: Left-right determination factor 2 (Homo sapiens) (UniProt O00292); experiment: LEFTY2 binders on small-molecule microarrays, primary screen, biochemical, small-molecule microarray, 635 nm fluorescence scan (AID 1110); details: LEFTY2 binding, higher = more signal
Left-right determination factor 2 (Homo sapiens), sequence (O00292 whole entry, looked up): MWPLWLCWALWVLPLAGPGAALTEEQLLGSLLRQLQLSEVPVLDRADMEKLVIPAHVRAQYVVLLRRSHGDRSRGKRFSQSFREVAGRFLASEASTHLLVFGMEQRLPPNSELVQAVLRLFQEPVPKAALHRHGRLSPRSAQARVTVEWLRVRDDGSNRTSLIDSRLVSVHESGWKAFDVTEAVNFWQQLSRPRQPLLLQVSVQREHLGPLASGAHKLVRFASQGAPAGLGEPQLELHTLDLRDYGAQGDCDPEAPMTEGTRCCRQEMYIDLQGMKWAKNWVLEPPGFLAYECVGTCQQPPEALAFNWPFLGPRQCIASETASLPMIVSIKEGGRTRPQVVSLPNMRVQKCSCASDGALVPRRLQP

[14] = target: Calmodulin-1 (Homo sapiens) (UniProt P0DP23); experiment: CALM1 binders on microarrays, EGTA buffer, profiling panel, biochemical, small-molecule microarray, Cy5-labelled CALM1 (AID 1111); details: Cy5-CALM1 binding fluorescence, higher = more signal;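 further: labelled calmodulin applied in Tris saline Tween buffer holding calcium plus EGTA and DTT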
[15] = target: Calmodulin-1 (Homo sapiens) (UniProt P0DP23); experiment: calcium-bound CALM1 binders on microarrays, profiling panel, artefact control for SMM control-protein annotation, biochemical, small-molecule microarray, Cy5-labelled CALM1, plus calcium (AID 1112); details: Cy5-CALM1 binding fluorescence, higher = more signal;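 further: score merges spot fluorescence with signal to noise from triplicate slides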
[16] = small-molecule microarray binders of probe aWnt5a, primary screen, biochemical, biotinylated probe, 635/667 nm fluorescence (AID 1113); details: higher = more signal;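 further: score merges 667 nm fluorescence intensity with signal-to-noise per printed feature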
[17] = small-molecule microarray binders of probe aShh, primary screen, biochemical, biotinylated probe, 635/667 nm fluorescence (AID 1114); details: higher = more signal;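 further: probe is biotin-labelled aShh protein from a stem cell growth factor screen; measures binding of labelled protein to compounds printed on the slide; score merges feature fluorescence at 667 nm with signal-to-noise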
[18] = small-molecule microarray binders of probe aNog, primary screen, biochemical, biotinylated probe, 635/667 nm fluorescence (AID 1115); details: higher = more signal;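 further: probe is biotinylated aNog protein used at 0.15 µg/mL for 1 h at 4 C; z-score combines 667 nm fluorescence of each spot with its signal to noise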
[19] = target: Torsin-1A-interacting protein 1 (Homo sapiens) (UniProt Q5JTV8); experiment: LAP1 binders from COS7 cell lysate, primary screen, small-molecule microarray, 635/667 nm fluorescence (AID 1116); details: COS7-hLAP1 lysate binding, 635 nm fluorescence, higher = more signal
Torsin-1A-interacting protein 1 (Homo sapiens), sequence (Q5JTV8 whole entry, looked up): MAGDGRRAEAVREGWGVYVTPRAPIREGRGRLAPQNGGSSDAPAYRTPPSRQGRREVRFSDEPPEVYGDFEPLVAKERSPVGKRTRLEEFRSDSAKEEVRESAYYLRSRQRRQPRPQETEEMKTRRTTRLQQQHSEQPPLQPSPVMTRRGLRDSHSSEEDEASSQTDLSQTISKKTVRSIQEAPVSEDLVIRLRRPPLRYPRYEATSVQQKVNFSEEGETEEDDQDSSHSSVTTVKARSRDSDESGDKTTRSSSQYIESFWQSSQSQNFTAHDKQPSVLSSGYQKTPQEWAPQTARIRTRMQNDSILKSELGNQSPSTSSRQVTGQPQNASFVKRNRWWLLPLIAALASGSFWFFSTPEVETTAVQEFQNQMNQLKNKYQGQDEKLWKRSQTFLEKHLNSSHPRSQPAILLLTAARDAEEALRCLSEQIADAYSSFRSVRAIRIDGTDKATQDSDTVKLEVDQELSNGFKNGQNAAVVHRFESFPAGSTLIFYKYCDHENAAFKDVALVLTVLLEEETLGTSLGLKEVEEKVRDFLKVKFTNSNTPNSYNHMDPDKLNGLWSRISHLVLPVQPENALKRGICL

[20] = target: Alpha-bungarotoxin (Bungarus multicinctus) (UniProt P60615); experiment: alpha-bungarotoxin binders on microarray, profiling panel, artefact control for SMM control protein annotation, biochemical, small-molecule microarray, Alexa647 label, 635/667 nm fluorescence (AID 1117); details: alpha-BTX-A647 binding fluorescence, higher = more signal
Alpha-bungarotoxin (Bungarus multicinctus), sequence (P60615 whole entry, looked up): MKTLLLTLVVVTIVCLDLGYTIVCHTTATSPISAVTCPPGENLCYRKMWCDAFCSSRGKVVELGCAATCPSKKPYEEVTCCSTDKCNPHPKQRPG

Row | Compound | composite z-score [1] | composite z-score [2] | composite z-score [3] | z-score [4] | composite z-score [5] | composite z-score [6] | composite z-score [7] | composite z-score [8] | composite z-score [9] | composite z-score [10] | composite z-score [11] | z-score [12] | composite z-score [13] | composite z-score [14] | composite z-score [15] | composite z-score [16] | composite z-score [17] | composite z-score [18] | composite z-score [19] | composite z-score [20]
1 | O=C(c1ccccc1)N1Cc2ccccc2C[C@@]2(COC(c3ccc(OCCCO)cc3)=N2)C1=O | 1.5 | 0.298 | 0.657 | 0.372 (inactive) | 1.1 | 1.29 | 0.0545 | 0.796 | 0.146 | 0.7 | 1.4 | -1.25 | 0.252 | 1.32 | 0.566 | -0.0512 | 0.184 | -0.486 | 1.31 | 1.83
2 | NC(=O)[C@@H]1[C@H]2C(=O)O[C@H](c3ccccc3)[C@H](c3ccccc3)N2[C@H](c2ccc(O)cc2)[C@@]12C(=O)Nc1ccccc12 | 0.0555 | -0.109 | 0.798 | -0.936 (inactive) | -0.433 | -1.04 | -0.49 | -1.06 | -1.91 | -0.638 | 0.812 | -1.1 | -2.27 | -0.395 | -0.127 | -0.127 | -0.0553 | 0.264 | -1.02 | -0.674
3 | COC(=O)[C@@]1(Cc2ccc(F)cc2)[C@H]2c3cc(C(=O)N4CCCC4)n(Cc4ccc(S(C)(=O)=O)cc4)c3C[C@H]2CN1C(=O)c1ccccc1 | 1.2 | 1.14 | 0.949 | -0.501 (inactive) | 0.598 | 0.108 | 0.771 | 0.473 | 0.328 | 1.38 | 1.38 | -1.88 | 0.533 | 1.36 | 1.05 | 0.25 | 0.232 | 1.89 | 0.186 | 0.453
4 | CCC[C@@H]1C[C@@]1(CCC)[C@@H](NC(=O)c1ccccc1)c1cccc(Cl)c1 | -0.12 | 2 | 0.958 | 0.444 (inactive) | 0.905 | 1.09 | 0.446 | 0.644 | -0.202 | 1.08 | 1.37 | -0.75 | -0.278 | 1.97 | 1.43 | 1.09 | 1.35 | 0.311 | 1.04 | 1.74
5 | CC(C)C(O)C1C=CC2C(=O)NC(=O)C2N1Nc1ccc(Cl)cc1Cl (stereo not given) | 0.686 | 1.2 | 1.37 | 1.54 (inactive) | -0.0826 | -0.234 | -0.0718 | -0.265 | -0.939 | 1.47 | -0.898 | -0.88 | -0.226 | 1.5 | 1.23 | -0.0944 | -0.296 | 0.0266 | 1.91 | 0.712
6 | COCCOC(=O)N1C(=O)[C@@]2(c3cc(C#CCCO)ccc31)[C@H](C(N)=O)[C@H]1C(=O)O[C@H](c3ccccc3)[C@H](c3ccccc3)N1[C@@H]2c1ccc(O)cc1 | 1.22 | -0.163 | 0.489 | 0.477 (inactive) | 0.344 | -0.124 | -0.376 | -0.131 | 0.0665 | 0.275 | -0.48 | 0.11 | -0.142 | -0.0162 | 0.461 | -0.0197 | -0.0035 | 0.0107 | 0.169 | 0.244
7 | CC(C)N1C(=O)[C@@]2(Cc3ccccc31)c1ccccc1C(=O)N(Cc1ccccc1Cl)[C@H]2c1ccc(CO)cc1 | 0.465 | -0.0724 | 0.621 | -1 (inactive) | -1 | -1.24 | -1.25 | -0.785 | -0.979 | 0.781 | -0.469 | -0.791 | -0.893 | -0.493 | -0.805 | -0.105 | -0.262 | -0.179 | -1.05 | -0.216
8 | C[C@H]1NC(=O)[C@@]23C(=O)N[C@@H](Cc4ccccc4)C2[C@H](C)[C@@]2(C)O[C@H]2C3/C=C/C/C=C\CNC(=O)[C@@H]2CCCN2C1=O (stereo not given in full) | 0.466 | -0.192 | -0.575 | 0.856 (inactive) | 0.861 | 0.365 | 0.283 | 0.891 | 0.296 | 0.947 | 0.209 | 0.534 | 0.297 | 0.339 | -0.52 | -0.0593 | -0.0035 | -0.0841 | 0.159 | 0.368
9 | C=C(C)[C@@H]1CC=C(C(O)C2C=CC3C(=O)N(c4ccccc4)C(=O)C3N2Nc2ccccc2)CC1 (stereo not given in full) | 0.972 | 1.06 | 0.906 | 0.0541 (inactive) | 0.852 | 1.32 | -0.747 | 1.15 | 0.364 | 0.622 | 0.478 | -1.38 | 0.261 | 2.06 | 0.103 | 0.212 | 0.642 | 1.95 | 1.79 | 2.62
10 | C=C[C@H](CO[Si](CC)(CC)CC)N(Cc1ccc(OC(C)=O)c(OC)c1)S(=O)(=O)c1ccc(Br)cc1 | 0.609 | 0.964 | 0.471 | -0.0534 (inactive) | 0.365 | 0.443 | 0.275 | 0.465 | 0.0558 | 1.1 | 1.15 | -3.27 | 0.537 | 1.41 | 0.67 | 0.101 | -0.057 | 0.0481 | 1.12 | 1.23
11 | COc1ccc([Si](C)(C)[C@H]2[C@H](CCO)O[C@@]3(C(=O)N(Cc4ccc(N(C=O)c5ccccc5)cc4)c4ccccc43)[C@@H]2C)cc1 | -0.0179 | -0.214 | 0.479 | -1.07 (inactive) | -0.697 | -1.09 | -0.969 | -0.251 | -0.36 | 0.213 | -0.2 | -4.65 | -0.677 | 0.625 | 1.01 | -0.124 | -0.0553 | -0.14 | 0.34 | 0.158
